High-throughput results deposited in PubChem BioAssay by National Center for Advancing Translational Sciences (NCATS).
The list is not random: actives were taken first. Their share in the collection is about 9.2%.
NPC1 promoter act: activates the NPC1 promoter | Huh7 NPC1 promoter luciferase reporter, 24 h | Potency, µM (series often up to 9.22 µM), for the others: at the highest dose activation, hits mostly activators | hit rate 2.4% among 320,000 | AID 485313; also: % of control where 0% means no effect; nearly all actives have a fitted effect of over 60% in size
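Huh7 cells stably carrying NPC1 promoter–luciferase, plated in Opti-MEM with 10% FBS for 2 h, were exposed to compound in DMSO for 24 h at 37 °C; luciferase reagent was added for 10 min and luminescence read.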
ELG1 DNA repair: ELG1-dependent DNA repair inhibition. HEK293T ELG1-luciferase reporter, luminescence, 16 h; DNA damage induced by 5-fluorouridine. Potency, µM (highest dose often 46.1 µM), for inactives: top-dose activity change, negative = inhibition, most hits filed as inhibitors. hit rate 2.3% among 330,000. AID 504467; also: % is scaled to controls: 0 for no effect and ±100 for the full control effect; nearly all actives have a fitted effect of over 55% in size
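Luminescence from the luciferase reporter, measured 30 min after ONE-Glo reagent at room temperature, was the read-out. Beforehand, 2,000 cells per well were exposed for 16 hr at 37 °C to 5-fluorouridine together with compound or vehicle.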
FLuc counter: firefly luciferase modulation, counter-screen for miR-21 project; Potency, µM (doses to about 57.5 µM), for the others: top-dose activity change, negative = inhibition, hits mostly inhibitors; P08659; purified FLuc, Km substrates, luminescence inhibition; AID 588342; hit rate 6.9% among 360,000;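 also: plate controls were vehicle for no effect and reference inhibitor for full effect; nearly all actives have a fitted effect of over 55% in size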
Target sequence (P08659 whole entry, looked up): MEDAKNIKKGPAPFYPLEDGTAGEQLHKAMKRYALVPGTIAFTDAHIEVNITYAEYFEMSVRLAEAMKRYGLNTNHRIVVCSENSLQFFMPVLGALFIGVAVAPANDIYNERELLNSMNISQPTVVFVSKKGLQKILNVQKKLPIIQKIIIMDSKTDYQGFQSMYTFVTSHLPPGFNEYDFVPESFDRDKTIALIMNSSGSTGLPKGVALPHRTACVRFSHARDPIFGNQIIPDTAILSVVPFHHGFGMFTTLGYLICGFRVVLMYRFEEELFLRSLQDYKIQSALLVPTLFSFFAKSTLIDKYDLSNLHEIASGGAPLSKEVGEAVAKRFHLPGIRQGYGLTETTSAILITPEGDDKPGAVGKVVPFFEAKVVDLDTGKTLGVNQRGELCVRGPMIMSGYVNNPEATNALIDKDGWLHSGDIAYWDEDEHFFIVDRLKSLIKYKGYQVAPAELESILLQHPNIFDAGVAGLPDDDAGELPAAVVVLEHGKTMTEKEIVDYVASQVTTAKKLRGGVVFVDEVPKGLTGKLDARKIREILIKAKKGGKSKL
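Purified P. pyralis luciferase (10nM final) with 10uM D-luciferin and 10uM ATP (Km levels) in 50mM Tris acetate pH 7.5, 10mM Mg acetate, 0.01% Tween-20, 0.05% BSA; qHTS 6-point titration, ~60 µM downward; luminescence read.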
Rab9 prom act: activates the Rab9 promoter | Huh7 Rab9 promoter-luciferase reporter, luminescence, 24 h | Potency, µM (highest dose often 9.22 µM), for the others: top-dose activation, negative = inhibition, actives largely listed as activators | hit rate 2.8% among 320,000 | AID 485297; also: % of control where 0% means no effect; nearly all actives have a fitted effect of over 60% in size
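Huh7 cells stably carrying Rab9 promoter–luciferase reporter, plated 1500 cells/well, compound added after 2 h and incubated 24 h at 37 °C; luciferase luminescence then read after 10 min with detection reagent.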
ELG1 genotox: induces genotoxicity in HEK293T cells with luciferase-tagged ELG1; HEK293T ELG1-luciferase reporter, luminescence, 16 h; Potency, µM (doses to about 46 µM), without a hit: at the top dose activity change, positive = activation, actives largely listed as activators; hit rate 1.3% among 330,000; AID 504466; also: % of control where 0% means no effect; nearly all actives have a fitted effect of over 60% in size
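Cells (2,000/well) expressing the ELG1-luciferase fusion are dosed by pin tool and kept 16 hr at 37 °C, 5% CO2. Signal comes from ONE-Glo luciferase reagent after 30 min at room temperature.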
SMN2 splice up: increases expression of the SMN2 splice variant. HEK293 SMN2-luciferase splicing reporter, luminescence, 30-36 h. Potency, µM (highest dose often 46.1 µM), for the others: at the highest dose activity change, positive = activation, actives largely listed as activators. hit rate 2.8% among 210,000; also: % of control where 0% means no effect; nearly all actives have a fitted effect of over 55% in size
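HEK293 cells carry an SMN2 minigene-luciferase reporter in which exon 7 inclusion puts luciferase in frame. Cells were seeded at 2000 cells/well, attached for 10-12 hours, then exposed to compounds for 30-36 hours at 37C before ONE-Glo luminescence.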
Starred values were filed as active, the others as inactive; ? = inconclusive; . = no result shown; [ ] = another dose, or the depositor's remark. Calls follow the shape of the dose curve; as a rule, active = well fitted curve in the direction sought with a large enough effect; inconclusive = small, poorly fitted or top-dose-only effect, or another doubt; inactive = no such curve, though single readings can be large; an effect the other way counts as inactive or inconclusive. Potency is read from the fitted curve at half-maximal effect.

SMILES	NPC1 promoter act	ELG1 DNA repair	FLuc counter	Rab9 prom act	ELG1 genotox	SMN2 splice up
CCOCC(=O)Nc1nnc(C2CCCCC2)s1	?	?	?	?	?	12.6µM*
Nn1c(SCC(=O)Nc2ccc3c(c2)OCO3)nnc1C1CC1	-0.7%	0.7%	-0.3%	-3.2%	-2.1%	0.2%
COc1ccccc1C(=O)Nc1ccc(OCC(=O)N2CC(C)OC(C)C2)cc1 (stereo not drawn)	-0.3%	?	5.36µM*	-5.2%	9.0%	.
O=C(O)c1cc(N/N=C/c2ccc(OCc3ccccc3)cc2)ccc1Cl	2.51µM*	?	6.75µM*	0.562µM*	?	11.2µM*
CCOCC(=O)Nc1cccc(-c2nc3cccnc3s2)c1C	13.2%	-24.9%	16.9µM*	0.8%	0.1%	.
O=C1N/C(=C\c2ccc(O)cc2)C(O)=C1C=NCc1ccccc1	-13.8%	?	12µM*	-7.0%	13.3%	-21.0%
O=C(CSc1nnc(-c2c[nH]c3ccccc23)n1CC1CCCO1)Nc1ccc2c(c1)OCCO2 (stereo not drawn)	6.8%	5.4%	-17.3%	1.1%	-0.2%	16.7%
CCCCC(CCC(=O)Nc1cc([N+](=O)[O-])ccc1O)C(=O)O (stereo not drawn)	0.9%	14.5%	?	-0.5%	0.3%	-25.0%
COc1cc(/C=N/NC(N)=S)cc(Br)c1OCc1ccccc1F	-9.0%	23.1µM*	-9.6%	-9.9%	-7.1%	-32.9%
CCCN=C1N(CC)C[C@@H]2[C@@H]3C(=O)N(C)C(=O)[C@@H]3[C@](C)(C(=O)OC)N12	.	17.2%	.	.	9.3%	.
O=C(NCc1cccs1)c1cc(-c2ccc(O)cc2)on1	?	?	?	3.55µM*	?	.
CC(C)c1ccc(NC(=O)Cc2ccc(NC3=NC4CS(=O)(=O)CC4S3)cc2)cc1 (stereo not drawn)	1.9%	?	21.3µM*	18.9%	13.2%	.
O=S(=O)(O)c1cccc(N=Nc2c(O)ccc3ccccc23)c1	1.1%	1.6%	23.9µM*	-0.4%	-0.6%	.
COc1ccc(/C=C/c2nc(N)nc(-c3ccccc3O)n2)cc1	-0.9%	-9.5%	?	0.2%	0.5%	-14.6%[1.84 µM]
O=C1C2C3C=CC(CC3)C2C(=O)N1c1ccc(Cl)cc1 (stereo not drawn)	4.9%	-7.2%	-22.0%	1.8%	0.4%	.
CCCOc1ccc(C(=O)CCC(=O)OCC(=O)Nc2ccc(OCC)cc2)cc1	-2.2%	0.9%	-3.2%	-0.1%	3.1%	.
COc1ccc(S(=O)(=O)Nc2ccc3c(c2)C(=O)N([C@H](C)CO)C[C@H](C)[C@@H](CN(C)C(=O)Nc2c(C)noc2C)O3)cc1	.	16.0%	.	.	1.7%	.
Cc1ccc(NC(=O)CCCOc2ccccc2)cc1S(=O)(=O)N1CCOCC1	0.4%	?	.	-0.7%	-3.3%	.
CCC(C)N(C(=O)CSc1nc(-c2ccccc2)cs1)C1CCS(=O)(=O)C1 (stereo not drawn)	0.6%	-2.5%	16.9µM*	-5.0%	-4.1%	-25.3%
Oc1ccccc1/C=N/Nc1nc2ccccc2o1	-14.9%	?	1.9µM*	-17.1%	9.2µM*	.
Cc1ccc(CN(Cc2cc3cc4c(cc3[nH]c2=O)OCCO4)Cc2nnnn2Cc2ccco2)cc1	-3.5%	23.1µM*	-3.9%	-1.4%	-10.1%	-38.1%
CN(Cc1ccccc1)C(=O)c1ccc2c(c1)OCCO2	1.1%	?	-4.9%	4.2%	4.2%	7.2%
O=C(Nc1scc(-c2ccccc2)c1C(=O)O)c1ccco1	17.1%	?	10.7µM*	28.6%	?	?
CCCCOC(=O)c1ccc(NS(=O)(=O)c2c(C)nc3scc(C)n3c2=O)cc1	.	.	?	.	.	-41.7%
CCOC(=O)c1[nH]c(C(=O)O)c(OC(=O)CC)c1C	-2.9%	0.0%	-2.3%	1.6%	3.4%	.
O=C(Nc1ccncc1)Nc1ccc(Br)cc1Cl	0.4%	-10.9%	-13.5%	0.9%	-7.7%	.
